This is a sample that favours compounds with a hit; in the whole collection about 5.7% have one here.
DAX1 inh-1 = DAX1 (NR0B1) inhibition, primary screen. HEK293T StAR-luciferase reporter, SF-1/DAX-1 repression relief. inhibition, % at 6.8 µM. hit rate 1.1% among 370,000;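 active = inhibition above the mean over all tested compounds plus 3 SD, cut at about 3.6% in these data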;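 also: 0% = DAX-1 cells with DMSO and 100% = cells lacking DAX-1 with DMSO; higher inhibition means more luminescence from relief of DAX-1 repression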
hgDAF-12 ag = activates the H. glycines DAF-12 receptor ligand-binding domain; HEK293 GAL4-hgDAF12 UAS-luciferase reporter, agonist luminescence; normalized to butyrate control; activation, % at 6.8 µM; hit rate 1.8% among 370,000; AID 687014;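 active = activation above a cutoff set at the mean of all screened compounds plus 3 SD, cut at about 10% in these data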;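 also: 0% = DMSO wells and 100% = sodium butyrate wells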
DAX1 inh-2 = inhibitors of human orphan nuclear receptor DAX1 (NR0B1) | P51843 | HEK293 Gal4-DAX1 luciferase reporter, luminescence | inhibition, % at 6.75 µM | hit rate 0.99% among 340,000;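 active = inhibition above the mean over all tested compounds plus 3 SD, cut at about 4.2% in these data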;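 also: 0% = DAX1-transfected cells with DMSO and 100% = empty-vector control cells with DMSO; inhibition shows as a rise in luminescence from relieved DAX1 repression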
ssDAF12 agonist = activates DAF-12 receptor from parasite S. stercoralis; HEK293 ssDAF-12/GRIP1 lit1-tk-luc reporter, luminescence; % of 3 µM dafachronic acid response; activation, % at 6.8 µM; hit rate 1% among 370,000; AID 652126;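 active = activation above the mean over all tested compounds plus 3 SD, cut at about 0.9% in these data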;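 also: 0% = DMSO-only wells and 100% = 3 µM delta7-dafachronic acid wells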
AHR act = activators of human aryl hydrocarbon receptor; hit rate 2.5% among 320,000; AHR-responsive luciferase reporter cells, luminescence; P35869; AID 2796; activation, % at 5 µM; in the data active = activation above about 47%;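 also: 0% = vehicle wells and 100% = reference agonist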
Target sequence (P35869 whole entry, looked up): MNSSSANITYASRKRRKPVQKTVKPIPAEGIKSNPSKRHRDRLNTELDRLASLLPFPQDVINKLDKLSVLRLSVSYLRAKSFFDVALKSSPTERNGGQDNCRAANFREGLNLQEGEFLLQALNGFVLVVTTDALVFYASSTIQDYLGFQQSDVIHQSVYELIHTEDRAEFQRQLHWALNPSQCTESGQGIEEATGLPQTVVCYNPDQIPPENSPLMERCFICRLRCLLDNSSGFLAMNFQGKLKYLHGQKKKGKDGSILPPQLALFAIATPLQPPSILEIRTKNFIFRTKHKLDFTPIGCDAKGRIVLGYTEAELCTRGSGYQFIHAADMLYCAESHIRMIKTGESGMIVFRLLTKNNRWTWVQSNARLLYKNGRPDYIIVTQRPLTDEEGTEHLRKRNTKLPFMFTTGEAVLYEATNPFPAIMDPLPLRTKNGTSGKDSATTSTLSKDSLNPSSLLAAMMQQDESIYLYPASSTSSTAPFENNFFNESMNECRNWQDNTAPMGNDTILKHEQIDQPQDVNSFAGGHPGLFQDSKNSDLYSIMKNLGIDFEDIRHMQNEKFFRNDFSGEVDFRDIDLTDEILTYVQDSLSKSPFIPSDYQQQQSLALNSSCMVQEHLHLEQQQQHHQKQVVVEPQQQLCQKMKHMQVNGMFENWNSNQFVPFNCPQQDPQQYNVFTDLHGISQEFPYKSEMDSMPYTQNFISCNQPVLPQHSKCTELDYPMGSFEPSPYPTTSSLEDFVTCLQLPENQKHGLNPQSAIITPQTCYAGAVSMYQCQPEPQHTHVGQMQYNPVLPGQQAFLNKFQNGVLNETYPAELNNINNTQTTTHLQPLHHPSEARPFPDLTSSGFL
hcDAF12 agonist = activates DAF-12 receptor from parasite H. contortus; HEK293 hcDAF-12 lit1-tk-luc reporter, luminescence; 0% DMSO, 100% Δ7-dafachronic acid; activation, % at 6.8 µM; hit rate 1.4% among 370,000;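 active = activation above the mean of all tested compounds plus 3 SD, cut at about 5.5% in these data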;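 also: 100% = response to 3 µM Δ7-dafachronic acid high control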
* marks the source's active call; other numbers are inactive results; / = not tested or not shown.

SMILES	DAX1 inh-1	hgDAF-12 ag	DAX1 inh-2	ssDAF12 agonist	AHR act	hcDAF12 agonist
Nc1c(Cl)cnc(C(Cl)(Cl)Cl)c1Cl	0.5	1.6	0.0	-0.3	66.8*	3.4
Brc1cccc(-c2nc3c4ccccc4ccn3c2Cc2ccsc2)c1	2.2	5.1	/	1.8*	/	3.6
O=S(=O)(c1ccc(F)c(F)c1)N1CCN(S(=O)(=O)c2cccs2)CC1	-0.7	-1.6	0.2	-1.3	-1.7	-1.1
O=C(NN=C1CCCCCCCCCCC1)c1ccccc1F	2.8	11.8*	-0.2	0.1	8.7	2.7
COc1ccc(OCc2cc(C(=O)N(C)Cc3cc(C)no3)no2)c(Cl)c1	0.7	11.9*	4.1	-0.5	3.6	2.7
Cc1occc1C(=O)Nc1cc(=O)n(C)c(=O)n1C	1.0	3.2	-0.6	0.4	66.0*	2.9
CN(C(=O)c1cc2sccc2n1C)C1CCCCC1	1.3	11.8*	1.0	-0.8	2.7	2.6
C/C(=N/NC(=O)c1ccco1)c1cccc(NC(=O)c2ccc(C)o2)c1	1.0	12.6*	1.5	-0.5	9.1	2.4
CCOC(=O)[C@@H]1[C@H]2COc3cc(OC)ccc3[C@@H]2N2C(=O)N(c3cccc(F)c3)C(=O)[C@@]12C	0.1	1.1	1.4	-1.2	50.5*	0.2
COc1cccc(-c2ccc(=O)n(CC(=O)NCCN3CCOCC3)n2)c1	-0.1	2.8	1.3	0.9*	-1.3	-0.5
Cc1cnc(CNC(=O)C2(C)CCCN2CC(C)C)cn1 (configuration not stated)	1.3	-0.7	/	-1.3	/	0.0
O=C(OCC#CCSc1nnc(-c2cccc(F)c2)o1)c1ccc(F)cc1	/	0.2	/	-1.1	/	0.8
Cc1cc(C)nc(N/N=C/c2ccc(Cl)cc2)n1	0.0	2.1	5.0*	-1.0	46.7	0.2
COc1cccc(-c2nc(-c3ccc(C(=O)O)cc3)no2)c1	1.8	9.0	1.8	1.0*	6.3	3.5
Cc1nn(-c2ccccc2)nc1CNC(=O)C1CCC1	-0.3	0.3	0.1	-1.3	2.9	-1.9
CC(C)N1CCc2c(sc(NC(=O)c3ccc4ccccc4c3)c2C(N)=O)C1	2.6	7.3	0.5	-0.5	6.3	-1.4
CCN(CC)C(=O)Cn1cc(S(=O)(=O)CC(=O)NCc2ccc(F)cc2)c2ccccc21	-0.8	-2.4	0.5	-0.6	-2.7	-0.1
COc1ccc(-c2ccc(/C=C(\NC(=O)c3ccccc3)C(=O)N3CCOCC3)o2)cc1	0.1	-1.5	-1.9	-1.6	76.9*	0.8
COc1cccc(-c2nc(CS(=O)(=O)CC(=O)N3CCN(c4ccccn4)CC3)c(C)o2)c1	-0.9	-4.4	-0.7	-1.5	56.7*	-2.2
CCOC(=O)c1cn(Cc2ccc(C)cc2)nn1	-0.5	-2.3	-1.2	-0.6	-1.8	5.8*
Nc1nonc1-n1nnc(C(=O)N/N=C/c2ccccc2)c1CN1CCc2ccccc21	-0.1	-0.2	-0.2	-1.8	3.9	1.1
CC(=O)Nc1ccc(NC(=O)COc2cccc3ccccc23)cc1	0.8	1.2	0.5	-1.5	/	1.2
COc1ccc(C(F)(F)F)cc1NC(=O)C(OC(=O)CNC(=O)c1ccccc1)c1ccccc1 (configuration not stated)	/	-1.3	/	-1.5	/	-1.6
Cc1ccc(OCC(=O)Nc2ccccc2F)cc1	1.6	12.8*	6.1*	0.1	-1.9	4.3
O=C(Nc1ccc(F)cc1)c1ccccc1NC(=O)C1CCCCC1C(=O)O (configuration not stated)	1.0	2.0	-0.3	-1.2	/	0.3
SMILES	DAX1 inh-1	hgDAF-12 ag	DAX1 inh-2	ssDAF12 agonist	AHR act	hcDAF12 agonist
C/C(=N\NC(=O)c1c(Br)c(C)nn1C)c1ccc(NC(=O)c2ccoc2C)cc1	1.1	12.2*	2.4	-0.6	7.7	-0.5
CC(C)(C)NC(=O)c1ccccc1NC(=O)c1ccc2c(c1)OCO2	-0.9	1.3	-1.5	-1.4	67.6*	-0.4
O=C(Nc1cccc(C(F)(F)F)c1)c1cncs1	-0.4	-2.7	0.4	-1.3	41.7	0.0
O=C(COC(=O)COc1ccc2ccccc2c1)NCC(F)(F)F	0.0	-0.3	0.5	-1.3	1.8	5.6*
O=C(NC(=S)NNC(=O)c1ccccc1O)c1cccnc1	2.4	2.4	4.3*	0.1	2.1	2.2
CC1CC(=O)C=C(O)C1C(=O)OC(C)(C)C (configuration not stated)	0.9	-0.6	1.2	-0.6	2.4	-1.1
COc1ccc(CCC(=O)Nc2ccc(S(=O)(=O)Nc3nccc(C)n3)cc2)cc1	0.0	0.4	-0.3	-1.5	0.0	-1.5
CC(=O)C1=C(O)C(=O)N(c2ccc(O)cc2)C1c1ccccc1Cl (configuration not stated)	-0.6	1.7	0.0	-0.9	-0.2	0.1
CC1=NOC(=O)/C1=C\c1ccc(-c2cccc(Cl)c2)o1	/	/	-1.1	/	5.6	/
CCCC(=O)NNC(=O)c1c(O)c2ccccc2[nH]c1=O	0.1	1.0	0.6	-0.4	2.1	0.6
CCOc1ccc(Cn2nnc(C(=O)NCCc3ccccc3)c2N)cc1	0.8	7.1	4.4*	-0.9	25.4	-1.7
O=C1/C(=C\c2ccc3ccccc3c2)CCCc2ccccc21	3.3	9.7	2.6	-0.2	4.2	4.6
CC(C)CCN(C(=O)COc1ccc(C#N)cc1)c1c(N)n(Cc2ccccc2)c(=O)[nH]c1=O	/	/	/	/	4.5	/
C/C(=N\NC(=O)CNc1cccc(C)c1)c1ccc(Br)s1	1.9	2.3	-0.5	-0.6	71.2*	-1.1
Oc1ccc(N=Nc2ccccc2)cc1	0.6	9.8	2.0	0.0	-0.8	3.8
CCCc1nc2cc3c(cc2[nH]1)n(C)c(=O)n3C	-0.4	-1.4	0.3	-0.6	75.2*	1.7
Cc1ccccc1/C=C1\CCCc2ccccc2C1=O	2.7	10.3	6.0*	0.7	12.6	4.4
OC[C@@H]1CN(Cc2ccco2)C[C@H](n2cnc3c(NCc4ccncc4)ncnc32)O1	0.3	4.6	/	-1.0	/	1.0
CSCC[C@H](NC(=O)OC(C)(C)C)C(=O)N1CCC(C(=O)N[C@@H](C)C(=O)NCc2ccc(F)cc2)CC1	2.0	-1.3	1.9	-1.0	-1.4	1.0
CSc1nsc(SCC(=O)NC2CCCCC2)n1	1.2	3.1	0.0	0.1	28.2	5.6*
C[C@H]1CN([C@@H](C)CO)C(=O)c2cc(Br)cnc2O[C@H]1CN(C)S(=O)(=O)c1ccccc1F	0.2	-3.0	0.1	-0.7	/	-2.4

Bioassay records deposited in PubChem by The Scripps Research Institute Molecular Screening Center.
